# Test results: PubChem BioAssay (EPA / NIEHS)
# Activity calls are given as the source filed them. The calls were made as follows: active = hit-call score of the fitted dose curve at least 0.9, where 1 is the maximum; inactive = score below 0.9.
# What was measured:
# Conditions in all cases: mRNA level, 48 h; actives raise or lower the signal
# [1] = read-out: BCL2L11 (gene 10018); assay: LTEA_HepaRG_BCL2L11: Life Technologies and Expression Analysis (LTEA) Assay for Bcl-2 (BCL2L11) gene using HepaRG (AID 2283473)
# How it was run: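 HepaRG, 48 h exposure, 8-pt half-log series from 100 uM in 0.5% DMSO, duplicates; qRT-PCR (Fluidigm TaqMan) for BCL2L11, housekeeping-normalized; bidirectional curve fit relative to DMSO baseline.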
# [2] = read-out: Apolipoprotein A-V (APOA5) gene, APOA5 (gene 116519); assay: LTEA_HepaRG_APOA5: Life Technologies and Expression Analysis (LTEA) Assay for Apolipoprotein A-V (APOA5) gene using HepaRG (AID 2283474)
# How it was run: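 HepaRG, 48 h chemical exposure in serum-free induction medium, 8-pt half-log series (top 100 uM), 0.5% DMSO vehicle, duplicates. Readout: APOA5 mRNA by qRT-PCR, housekeeping-normalized; bidirectional fit vs DMSO baseline.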
# [3] = read-out: Apoptosis regulator Bcl-2 (Homo sapiens) (UniProt P10415); assay: LTEA_HepaRG_BCL2: Life Technologies and Expression Analysis (LTEA) Assay for Bcl-2 gene using HepaRG (AID 2283475)
# How it was run: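 Differentiated human HepaRG cells in serum-free induction medium exposed 48 h, in duplicate, to 8-point half-log series from 100 uM in 0.5% DMSO. BCL2 mRNA by qRT-PCR (TaqMan/Fluidigm), normalized to ACTB, GAPDH, POLR2A; bidirectional fit against DMSO.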
# [4] = read-out: Bcl-2 (BID) gene, BID (gene 637); assay: LTEA_HepaRG_BID: Life Technologies and Expression Analysis (LTEA) Assay for Bcl-2 (BID) gene using HepaRG (AID 2283476)
# How it was run: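 Gene expression by qRT-PCR in HepaRG cells after 48 h exposure, duplicate wells, eight half-log concentrations topping at 100 uM in 0.5% DMSO. Normalized to ACTB, GAPDH, POLR2A; bidirectional fitting relative to DMSO.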
# [5] = read-out: Caspase-3 (Homo sapiens) (UniProt P42574); assay: LTEA_HepaRG_CASP3: Life Technologies and Expression Analysis (LTEA) Assay for cysteine-aspartic acid protease (CASP3) using HepaRG (AID 2283477)
# How it was run: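 HepaRG, 48 h exposure, 8 conc. (top 100 uM, half-log steps, duplicate), 0.5% DMSO vehicle; qRT-PCR of CASP3 transcript, housekeeping-normalised (ACTB/GAPDH/POLR2A); bidirectional curve fit vs DMSO baseline.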
# [6] = read-out: Cytochrome P450 (CYP24A1), CYP24A1 (gene 1591); assay: LTEA_HepaRG_CYP24A1: Life Technologies and Expression Analysis (LTEA) Assay for Cytochrome P450 (CYP24A1) using HepaRG (AID 2283478)
# How it was run: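 qRT-PCR read-out: CYP24A1 transcript levels normalized to three housekeeping genes, bidirectional curve fits against 0.5% DMSO baseline. Human HepaRG cells treated 48 h with chemicals at eight concentrations from 100 uM in half-log steps.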
# [7] = read-out: Cytochrome P450 (CYP1A2), CYP1A2 (gene 1544); assay: LTEA_HepaRG_CYP1A2: Life Technologies and Expression Analysis (LTEA) Assay for Cytochrome P450 (CYP1A2) using HepaRG (AID 2283479)
# How it was run: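 HepaRG, 48 h exposure, top 100 uM, half-log 8-pt, 0.5% DMSO vehicle, duplicates. Readout: TaqMan qRT-PCR of CYP1A2 mRNA, housekeeping-normalized (ACTB/GAPDH/POLR2A). Gain/loss fit relative to DMSO baseline.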
# [8] = read-out: cysteine-aspartic acid protease (CASP8), CASP8 (gene 841); assay: LTEA_HepaRG_CASP8: Life Technologies and Expression Analysis (LTEA) Assay for cysteine-aspartic acid protease (CASP8) using HepaRG (AID 2283480)
# How it was run: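 HepaRG, 48 h exposure, duplicate wells; 8 conc, half-log from 100 uM, 0.5% DMSO. Serum-free induction medium. CASP8 mRNA by TaqMan qRT-PCR, norm. ACTB/GAPDH/POLR2A; gain/loss fitted vs DMSO.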
# [9] = read-out: Cytochrome P450 (CYP2B6), CYP2B6 (gene 1555); assay: LTEA_HepaRG_CYP2B6: Life Technologies and Expression Analysis (LTEA) Assay for Cytochrome P450 (CYP2B6) using HepaRG (AID 2283481)
# How it was run: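 Read-out is CYP2B6 mRNA by TaqMan qRT-PCR, normalized to three housekeeping genes and fitted bidirectionally against 0.5% DMSO baseline. Human HepaRG cells received test chemicals for 48 h, top concentration 100 uM, half-log dilutions.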
# [10] = read-out: Cytochrome P450 2C19 (Homo sapiens) (UniProt P33261); assay: LTEA_HepaRG_CYP2C19: Life Technologies and Expression Analysis (LTEA) Assay for CYP2C19 using HepaRG (AID 2283482)
# How it was run: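 HepaRG, 48 h chemical exposure, 8-pt half-log series from 100 uM in 0.5% DMSO, duplicates. Readout: CYP2C19 mRNA by TaqMan qRT-PCR, housekeeping-normalized. Bidirectional fit vs DMSO baseline; phenobarbital 1mM as induction control.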
# [11] = read-out: CYP2C8 (gene 1558); assay: LTEA_HepaRG_CYP2C8: Life Technologies and Expression Analysis (LTEA) Assay for CYP2C8 using HepaRG (AID 2283483)
# How it was run: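 CYP2C8 mRNA induction or loss, by qRT-PCR normalized to ACTB/GAPDH/POLR2A, is read in HepaRG cells after 48 h treatment. Concentrations run from 100 uM down in half-log dilutions, with 0.5% DMSO as vehicle and baseline.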
# [12] = read-out: CYP2C9 (gene 1559); assay: LTEA_HepaRG_CYP2C9: Life Technologies and Expression Analysis (LTEA) Assay for CYP2C9 using HepaRG (AID 2283484)
# How it was run: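 Cells plated 48 h, switched to serum-free induction medium, then treated in duplicate for 48 h at eight concentrations (max 100 uM, 0.5% DMSO). RNA then analysed by qRT-PCR for CYP2C9; curves fitted in both directions relative to DMSO.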
# [13] = read-out: CYP2E1 (gene 1571); assay: LTEA_HepaRG_CYP2E1: Life Technologies and Expression Analysis (LTEA) Assay for CYP2E1 using HepaRG (AID 2283485)
# How it was run: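 HepaRG cells, plated 48 h, then exposed 48 h in serum-free induction medium to eight half-log concentrations from 100 uM in 0.5% DMSO, duplicate. CYP2E1 mRNA by qRT-PCR, normalized to ACTB/GAPDH/POLR2A; bidirectional fit versus DMSO.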
# [14] = read-out: CYP4A11 (gene 1579); assay: LTEA_HepaRG_CYP4A11: Life Technologies and Expression Analysis (LTEA) Assay for CYP4A11 using HepaRG (AID 2283486)
# How it was run: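 CYP4A11 transcript levels were quantified by TaqMan qRT-PCR after HepaRG human liver cells were treated for 48 hours with test chemicals (top 100 uM, half-log dilutions, 0.5% DMSO). Gain or loss of signal was fitted relative to DMSO.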
# [15] = read-out: Cytochrome P450 3A4 (Homo sapiens) (UniProt P08684); assay: LTEA_HepaRG_CYP3A4: Life Technologies and Expression Analysis (LTEA) Assay for CYP3A4 using HepaRG (AID 2283487)
# How it was run: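 HepaRG, 48 h exposure, 8-pt CRC from 100 uM (half-log), 0.5% DMSO, duplicates; serum-free induction medium. Readout: CYP3A4 mRNA, qRT-PCR, ACTB/GAPDH/POLR2A normalization. Bidirectional fit vs DMSO.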
# [16] = read-out: DNA damage-inducible transcript 3 (DDIT3), DDIT3 (gene 1649); assay: LTEA_HepaRG_DDIT3: Life Technologies and Expression Analysis (LTEA) Assay for DNA damage-inducible transcript 3 (DDIT3) using HepaRG (AID 2283488)
# How it was run: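 HepaRG cells, 48 h after plating, exposed 48 h in serum-free induction medium to 8 half-log concentrations up to 100 uM in 0.5% DMSO, in duplicate. DDIT3 mRNA measured by TaqMan qRT-PCR, normalized to ACTB, GAPDH and POLR2A. Fitted bidirectionally against DMSO.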
# [17] = read-out: Pro-epidermal growth factor (Homo sapiens) (UniProt P01133); assay: LTEA_HepaRG_EGF: Life Technologies and Expression Analysis (LTEA) Assay for Epidermal growth factor (EGF) using HepaRG (AID 2283489)
# How it was run: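 qRT-PCR readout of EGF transcript after 48 h chemical exposure of HepaRG cells; eight concentrations from 100 uM down in half-log steps, duplicate wells, 0.5% DMSO vehicle. Bidirectional curve fitting against DMSO baseline.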
# [18] = read-out: Early growth response protein 1 (EGR1) transcription factor, EGR1 (gene 1958); assay: LTEA_HepaRG_EGR1: Life Technologies and Expression Analysis (LTEA) Assay for Early growth response protein 1 (EGR1) transcription factor using HepaRG (AID 2283490)
# How it was run: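 Read-out is EGR1 mRNA level by qRT-PCR, normalized to three housekeeping genes and analysed for gain or loss of signal against 0.5% DMSO. Source cells: human HepaRG, treated 48 h at up to 100 uM in half-log dilutions.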
# [19] = read-out: Ezrin (EZR), EZR (gene 7430); assay: LTEA_HepaRG_EZR: Life Technologies and Expression Analysis (LTEA) Assay for Ezrin (EZR) using HepaRG (AID 2283491)
# How it was run: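 Read-out is EZR transcript level by qRT-PCR, normalized to three housekeeping genes and fitted bidirectionally against the DMSO control. Human HepaRG cells received test chemicals for 48 h at eight half-log concentrations up to 100 uM in 0.5% DMSO.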
# [20] = read-out: Cytochrome P450 3A7 (Homo sapiens) (UniProt P24462); assay: LTEA_HepaRG_CYP3A7: Life Technologies and Expression Analysis (LTEA) Assay for CYP3A7 using HepaRG (AID 2283492)
# How it was run: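 CYP3A7 transcript levels were read by TaqMan qRT-PCR on Fluidigm arrays after 48 h chemical exposure of human HepaRG cells, with housekeeping-gene normalisation. Eight half-log concentrations up to 100 uM in 0.5% DMSO were tested in duplicate.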
# Chain of Cytochrome P450 3A7 (Homo sapiens) (P24462 whole entry, looked up): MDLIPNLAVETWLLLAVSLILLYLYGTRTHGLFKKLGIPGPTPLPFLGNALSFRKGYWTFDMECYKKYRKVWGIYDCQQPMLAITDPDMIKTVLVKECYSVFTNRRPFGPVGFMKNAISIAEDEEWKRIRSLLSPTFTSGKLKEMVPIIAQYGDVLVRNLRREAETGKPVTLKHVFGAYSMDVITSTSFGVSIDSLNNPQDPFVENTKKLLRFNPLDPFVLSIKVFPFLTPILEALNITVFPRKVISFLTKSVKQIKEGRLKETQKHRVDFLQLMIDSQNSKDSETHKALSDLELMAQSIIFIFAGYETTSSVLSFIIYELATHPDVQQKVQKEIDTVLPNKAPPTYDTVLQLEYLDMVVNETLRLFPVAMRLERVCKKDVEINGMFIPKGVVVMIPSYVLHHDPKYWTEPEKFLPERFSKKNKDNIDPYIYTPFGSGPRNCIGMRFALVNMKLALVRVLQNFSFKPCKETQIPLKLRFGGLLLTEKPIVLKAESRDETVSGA
# Chain of Cytochrome P450 3A4 (Homo sapiens) (P08684 whole entry, looked up): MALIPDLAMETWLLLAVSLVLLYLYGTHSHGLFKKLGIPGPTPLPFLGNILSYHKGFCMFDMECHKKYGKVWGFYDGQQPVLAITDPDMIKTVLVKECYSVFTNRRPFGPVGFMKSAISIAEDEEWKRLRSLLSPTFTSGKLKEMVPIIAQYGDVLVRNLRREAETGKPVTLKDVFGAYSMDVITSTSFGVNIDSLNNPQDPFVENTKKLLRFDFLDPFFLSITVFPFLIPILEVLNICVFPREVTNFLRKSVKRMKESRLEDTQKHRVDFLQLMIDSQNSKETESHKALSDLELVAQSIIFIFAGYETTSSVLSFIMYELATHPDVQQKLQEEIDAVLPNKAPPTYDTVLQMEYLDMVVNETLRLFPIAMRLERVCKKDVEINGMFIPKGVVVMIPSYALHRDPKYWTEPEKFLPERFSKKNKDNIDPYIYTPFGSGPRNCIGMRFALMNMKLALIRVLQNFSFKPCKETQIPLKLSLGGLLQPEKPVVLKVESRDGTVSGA
# Chain of Apoptosis regulator Bcl-2 (Homo sapiens) (P10415 whole entry, looked up): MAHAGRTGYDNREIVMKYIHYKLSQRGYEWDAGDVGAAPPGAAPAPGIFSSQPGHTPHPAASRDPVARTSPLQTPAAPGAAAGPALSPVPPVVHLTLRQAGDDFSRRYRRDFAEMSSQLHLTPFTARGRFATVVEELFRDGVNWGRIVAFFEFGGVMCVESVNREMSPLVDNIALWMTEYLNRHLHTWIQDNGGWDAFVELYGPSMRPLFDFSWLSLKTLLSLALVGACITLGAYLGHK
# Chain of Caspase-3 (Homo sapiens) (P42574 whole entry, looked up): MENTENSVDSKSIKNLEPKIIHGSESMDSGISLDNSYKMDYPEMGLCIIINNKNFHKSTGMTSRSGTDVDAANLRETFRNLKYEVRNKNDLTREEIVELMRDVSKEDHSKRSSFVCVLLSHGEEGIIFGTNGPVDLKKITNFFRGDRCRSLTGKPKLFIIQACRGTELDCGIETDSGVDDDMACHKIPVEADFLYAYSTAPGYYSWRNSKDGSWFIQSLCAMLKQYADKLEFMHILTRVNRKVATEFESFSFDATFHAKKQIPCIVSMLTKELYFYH
# Chain of Cytochrome P450 2C19 (Homo sapiens) (P33261 whole entry, looked up): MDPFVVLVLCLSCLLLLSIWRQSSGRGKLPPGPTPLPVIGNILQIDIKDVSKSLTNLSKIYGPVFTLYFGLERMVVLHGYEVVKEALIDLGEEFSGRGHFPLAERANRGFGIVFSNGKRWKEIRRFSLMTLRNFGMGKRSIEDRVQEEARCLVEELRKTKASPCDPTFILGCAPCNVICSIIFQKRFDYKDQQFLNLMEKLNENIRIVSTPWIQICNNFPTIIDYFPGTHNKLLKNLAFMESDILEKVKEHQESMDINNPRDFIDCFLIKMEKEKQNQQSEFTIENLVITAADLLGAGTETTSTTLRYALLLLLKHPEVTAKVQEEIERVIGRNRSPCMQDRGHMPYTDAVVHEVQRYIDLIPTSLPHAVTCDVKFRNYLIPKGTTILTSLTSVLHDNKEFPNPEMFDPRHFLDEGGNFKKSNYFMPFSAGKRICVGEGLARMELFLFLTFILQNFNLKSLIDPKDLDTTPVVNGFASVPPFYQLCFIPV
smiles,measurement,setting,value
OCCN(CCO)CCO,outcome,[1],inactive
same,outcome,[2],inactive
same,outcome,[3],inactive
same,outcome,[4],inactive
same,outcome,[5],inactive
same,outcome,[6],inactive
same,outcome,[7],inactive
same,outcome,[8],inactive
same,AC50,[9],21.1 µM (active)
same,outcome,[10],inactive
same,outcome,[11],inactive
same,outcome,[12],inactive
same,outcome,[13],inactive
same,outcome,[14],inactive
same,outcome,[15],inactive
same,outcome,[16],inactive
same,outcome,[17],inactive
same,outcome,[18],inactive
same,outcome,[19],inactive
same,outcome,[20],inactive
CCCCCCCCCCCCc1cccc(S(=O)(=O)O)c1,outcome,[1],inactive
same,outcome,[2],inactive
same,outcome,[3],inactive
same,outcome,[4],inactive
same,outcome,[5],inactive
same,outcome,[6],inactive
same,AC50,[7],45 µM (active)
same,outcome,[8],inactive
same,outcome,[9],inactive
same,AC50,[10],22.7 µM (active)
same,AC50,[11],45 µM (active)
same,outcome,[12],inactive
same,outcome,[13],inactive
same,AC50,[14],21.6 µM (active)
same,AC50,[15],18.9 µM (active)
same,AC50,[16],45 µM (active)
same,outcome,[17],inactive
same,outcome,[18],inactive
same,outcome,[19],inactive
same,AC50,[20],20.4 µM (active)
Cc1cc(C)cc(C)c1,outcome,[1],inactive
same,outcome,[2],inactive
same,outcome,[3],inactive
same,outcome,[4],inactive
same,outcome,[5],inactive
same,outcome,[6],inactive
same,outcome,[7],inactive
same,outcome,[8],inactive
same,outcome,[9],inactive
same,outcome,[10],inactive
same,outcome,[11],inactive
same,outcome,[12],inactive
same,outcome,[13],inactive
same,outcome,[14],inactive
same,outcome,[15],inactive
same,outcome,[16],inactive
same,outcome,[17],inactive
same,outcome,[18],inactive
same,outcome,[19],inactive
same,outcome,[20],inactive
O=C(N[C@H]1CN2CCC1CC2)c1ccc2c(c1)OCCO2,outcome,[1],inactive
same,outcome,[2],inactive
same,outcome,[3],inactive
same,outcome,[4],inactive
same,outcome,[5],inactive
same,outcome,[6],inactive
same,outcome,[7],inactive
same,outcome,[8],inactive
same,outcome,[9],inactive
same,outcome,[10],inactive
same,outcome,[11],inactive
same,outcome,[12],inactive
same,outcome,[13],inactive
same,outcome,[14],inactive
same,outcome,[15],inactive
same,outcome,[16],inactive
same,outcome,[17],inactive
same,outcome,[18],inactive
same,outcome,[19],inactive
same,outcome,[20],inactive
N#Cc1cccnc1,outcome,[1],inactive
same,outcome,[2],inactive
same,outcome,[3],inactive
same,outcome,[4],inactive
same,outcome,[5],inactive
same,outcome,[6],inactive
same,outcome,[7],inactive
same,outcome,[8],inactive
same,outcome,[9],inactive
same,outcome,[10],inactive
same,outcome,[11],inactive
same,outcome,[12],inactive
same,outcome,[13],inactive
same,outcome,[14],inactive
same,outcome,[15],inactive
same,outcome,[16],inactive
same,outcome,[17],inactive
same,outcome,[18],inactive
same,outcome,[19],inactive
same,outcome,[20],inactive
CC(C)(C)c1ccccc1O,outcome,[1],inactive
same,outcome,[2],inactive
same,outcome,[3],inactive
same,outcome,[4],inactive
same,outcome,[5],inactive
same,outcome,[6],inactive
same,outcome,[7],inactive
same,outcome,[8],inactive
same,AC50,[9],1.63 µM (active)
same,AC50,[10],1.47 µM (active)
same,AC50,[11],6.35 µM (active)
same,outcome,[12],inactive
same,AC50,[13],15.1 µM (active)
same,outcome,[14],inactive
same,AC50,[15],12.6 µM (active)
same,outcome,[16],inactive
same,outcome,[17],inactive
same,outcome,[18],inactive
same,outcome,[19],inactive
same,AC50,[20],4.77 µM (active)
CN(C)C(=S)S,outcome,[1],inactive
same,outcome,[2],inactive
same,outcome,[3],inactive
same,outcome,[4],inactive
same,outcome,[5],inactive
same,outcome,[6],inactive
same,AC50,[7],72.3 µM (active)
same,outcome,[8],inactive
same,AC50,[9],29.7 µM (active)
same,outcome,[10],inactive
same,outcome,[11],inactive
same,outcome,[12],inactive
same,outcome,[13],inactive
same,outcome,[14],inactive
same,outcome,[15],inactive
same,outcome,[16],inactive
same,outcome,[18],inactive
same,outcome,[19],inactive
same,outcome,[20],inactive
